Screening results as filed in PubChem.
TEAD-YAP inh: TEAD-YAP interaction inhibition. HEK-TIYL cells, TEAD-Gal4/YAP UAS-luciferase luminescence. AID 1259422. inhibition, % at 9.12 µM. 640,000 compounds, 1.4% hits; in the data active = inhibition above about 32%;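 note: 0% = median of test compound wells and 100% = reference inhibitor wells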
GPR151 ag: activates the human receptor GPR151; Q8TDV0; PathHunter beta-arrestin GPR151 cells, luminescence; activation, % at 11.2 µM; 650,000 compounds, 1% hits; in the data active = activation above about 4.9%;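 note: 0% = median of compound wells and 100% = cells with positive control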
FBW7 act: human FBW7 E3 ligase activation, primary screen | Q969H0 | AlphaScreen FBW7–phospho-cyclin E peptide binding, activator screen | normalized activity (activation), % at 26.1 µM | 650,000 compounds, 0.13% hits; in the data active = normalized activity above about 1.9%;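 note: purified mutant Fbw7 with reduced substrate affinity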
Target sequence (Q969H0 whole entry, looked up): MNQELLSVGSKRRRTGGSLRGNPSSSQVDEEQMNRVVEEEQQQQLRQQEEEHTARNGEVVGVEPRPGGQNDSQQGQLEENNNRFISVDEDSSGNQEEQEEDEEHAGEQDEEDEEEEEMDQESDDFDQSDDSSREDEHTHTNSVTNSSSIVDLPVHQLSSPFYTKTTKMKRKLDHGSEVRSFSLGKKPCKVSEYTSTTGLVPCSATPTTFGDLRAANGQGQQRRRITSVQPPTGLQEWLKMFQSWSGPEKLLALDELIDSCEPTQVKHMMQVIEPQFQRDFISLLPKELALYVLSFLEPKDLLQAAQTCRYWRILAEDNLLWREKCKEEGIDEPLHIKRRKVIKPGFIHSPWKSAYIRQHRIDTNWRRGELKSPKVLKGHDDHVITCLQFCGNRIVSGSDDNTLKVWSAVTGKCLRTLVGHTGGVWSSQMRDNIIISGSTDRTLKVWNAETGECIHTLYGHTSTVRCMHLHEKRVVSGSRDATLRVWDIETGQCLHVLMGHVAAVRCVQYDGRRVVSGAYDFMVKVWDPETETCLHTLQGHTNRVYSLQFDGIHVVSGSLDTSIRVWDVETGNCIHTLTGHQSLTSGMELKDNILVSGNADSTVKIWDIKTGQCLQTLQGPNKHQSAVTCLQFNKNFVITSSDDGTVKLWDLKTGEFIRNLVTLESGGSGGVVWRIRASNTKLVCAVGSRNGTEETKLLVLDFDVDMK
MITF inh: inhibitors of human MITF; O75030; AlphaScreen MITF homodimerization, bead proximity signal; inhibition, % at 2.6 µM; 650,000 compounds, 0.91% hits; in the data active = inhibition above about 50%;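 note: 0% = vehicle wells with protein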
An asterisk follows results filed as active; ! = a repeat was not active. Shown are actives, neighbours in structure and some others; about 3.5% of the full set was active somewhere.

SMILES	TEAD-YAP inh	GPR151 ag	FBW7 act	MITF inh
Oc1ccc(/C=C/c2ccc3ccccc3n2)cc1	84.7*	-9.9	0.6	-6.4
CC(=O)Nc1ccc(NC(=O)c2ccnc(Nc3ccc(N4CCOCC4)cc3)c2)cc1	-4.4	-1.6	-0.1	1.2
CCOC(CCNS(=O)(=O)c1ccc2c(c1)oc(=O)n2C)OCC	-2.4	0.1	0.0	0.6
N=C1/C(=C/c2cn(Cc3ccc4c(c3)OCO4)c3ccccc23)C(=O)N=C2SC=CN12	12.4	2.1	0.0	7.4
Nc1cccc(-c2cnc3ccc(NC4CCOCC4)nn23)c1	4.1	0.3	-0.5	3.5
Cc1cc(C(=O)CN2CCN(C)CC2)c(C)n1-c1ccc(Br)cc1	7.8	-1.2	0.5	88.0*
CC(=O)N1CCC(N2CCOc3c(O)cc(-c4nc5ccccc5s4)cc3C2)CC1	-7.3	0.2	0.0	1.5
Fc1ccc(C2=NNC(=NC3CC3)SC2)cc1F	64.6*	-7.4	-0.4	2.7
O=C1C(C=NCc2ccncc2)=C(O)c2ccccc21	22.2	-1.2	-0.1	3.4
CCOC(=O)C1CCCN(c2c(N3CCN(c4cccc(Cl)c4)CC3)c(=O)c2=O)C1 (stereo not drawn)	8.0	0.9	-0.1	-7.4
O=c1ncn(C2OC(CO)C(O)C2O)c(=O)[nH]1 (stereo not drawn)	74.4*	0.0	-0.1	0.1
Cc1ccc(CN2CCNC(=O)C2CC(=O)N2CCCN(c3ncccn3)CC2)o1 (stereo not drawn)	-1.4	0.5	-0.1	-17.0
Cc1cccc(NC(=O)CSCc2cc(=O)[nH][nH]2)c1C	9.1	-1.3	-0.5	4.3
C=CCn1c(SCC(=O)Nc2ccccc2)nnc1-c1ccccc1O	33.3*	-0.6	-0.2	-3.9
CCN1C(=O)C(Cc2c[nH]c3ccccc23)NC1=S (stereo not drawn)	4.7	0.9	0.1	7.7
O=C(/C=C/Nc1cccc2cccnc12)c1ccccc1	-51.5	-1.1	0.0	16.2
O=C(NCCO)C(=O)NCC1OCCCN1S(=O)(=O)c1ccc(Cl)cc1 (stereo not drawn)	-1.7	0.9	-0.2	-0.8
Cc1cc(C(=O)COC(=O)c2ccc(O)cc2O)c(C)n1-c1ccccc1	63.9*	-0.8	-0.1	9.5
O=C(N/N=C/c1cc2ccccc2cc1O)c1ccncc1	87.8*	2.7	-2.1	53.5*
Cc1ncn(-c2ccc(Nc3ncc4cccc(-c5cccc(F)c5)c4n3)cc2)n1	-0.2	-0.6	0.1	11.5
COc1cc(Nc2nccn3c(-c4ccc(N(C)C)cc4)cnc23)cc(OC)c1OC	55.3*	3.2	-0.7	12.6
Cc1ccc2nc(NC(=O)CSCC(=O)O)sc2c1	59.5*	-1.0	0.4	0.9
CCOC(=O)C1=C(c2ccccc2)N=c2s/c(=C\c3cc(OC)ccc3OC)c(=O)n2C1c1c(OC)ccc2ccccc12 (stereo not drawn)	3.0	-0.3	0.0	-10.6
O=C(/C=C/Nc1ccccc1Br)c1ccccn1	91.6*	-6.6	0.1	8.0
O=C(Nc1ccc(Cl)c(Cl)c1)c1ccc(F)c(S(=O)(=O)N2CCCc3ccccc32)c1	48.6*	-0.6	0.0	-7.8
SMILES	TEAD-YAP inh	GPR151 ag	FBW7 act	MITF inh
COc1ccc(-c2cc(C(=O)N3CCN(c4ccccc4OC)CC3)c3ccccc3n2)cc1	41.5*	0.5	-0.1	-12.2
O=C(Nc1ccccn1)c1cc(-c2ccc(Cl)c(Cl)c2)nc2ccccc12	-6.6	-0.8	-0.1	-8.7
CCOc1cc2sc(N3CCC(C(=O)O)CC3)nc2cc1Br	47.3*	1.9	0.0	1.1
COc1ccc(/C=C2/SC(=Nc3ccc(F)cc3)NC2=O)c(OC)c1	41.8*	3.6	-0.1	7.5
COc1ccc(/C=C2/N=C(c3ccc(C)c([N+](=O)[O-])c3)OC2=O)c(OC)c1	-9.6	-0.4	-0.1	-8.7
Cc1ccc2cc3c(N)c(C(=O)Nc4ccc(N5CCOCC5)cc4)sc3nc2c1	-0.8	-1.6	0.2	3.7
O=C1CCCc2c1sc1nc3n(c(=O)c21)CCCCC3	-44.2	-0.8	-0.2	-2.5
CCCN1C(=O)c2ccc(C(=O)Nc3ccc(O)cc3)cc2C1=O	38.4*	-1.1	-0.1	9.6
O=C(O)CCCCCN1C(=O)/C(=C/c2cccc(O)c2)SC1=S	44.5*	3.6	-0.6	10.9
O=C(Nc1ccc(Oc2cccnc2)cc1)C1CCN(Cc2cc(Cl)ccc2O)CC1	44.3*	-1.1	0.0	16.8
COc1ccc(CCNc2nc(Nc3nccc4ccccc34)nc3c2ncn3C2CCCCC2)cc1	33.4*	-1.0	0.2	3.6
COC1(OC)N=C(N)C2(C#N)C(c3ccc(Cl)cc3)C12C#N (stereo not drawn)	-4.0	-0.8	-0.1	16.9
O=C(NCCOc1ccc(Cl)cc1)c1ccco1	-5.3	-0.1	2.3*	17.9
O=C(NCCc1ccc(O)cc1)c1ccc2nc(N3CCC(N4CCOCC4)CC3)sc2c1	-4.3	1.8	-0.1	-2.6
Cc1ccn2c(-c3csc(Nc4cccc(O)c4)n3)c(C)nc2c1	49.1*	-0.5	-0.1	4.2
CCn1c(=O)n(CC(=O)Nc2ccccc2OC)c(=O)c2ccccc21	14.2	-1.0	0.0	8.8
CCOC(=O)C(C#N)C1(O)C(=O)c2ccccc2C1=O (stereo not drawn)	8.9	-0.9	1.1	56.8*
Nc1nc(SCC(=O)NC2CCCCCCC2)n[nH]1	2.8	1.8	0.1	2.0
CCOC(=O)C1CCC(CN(Cc2ccc(Cl)cc2)S(=O)(=O)c2ccc(Cl)cc2)CC1 (stereo not drawn)	7.7	-1.2	0.4	24.4
O=C(NC(=S)NCc1cccnc1)c1cc2ccccc2o1	-6.2	-0.7	0.1	11.6
Cc1ccc(N2C(=O)CC(c3ccccc3)C3=C2CC(C)(C)CC3=O)cc1 (stereo not drawn)	10.5	-2.0	-0.4	10.7
Cc1cc(C(=O)NCC2CCCN(S(=O)(=O)c3cc4ccccc4s3)C2)no1 (stereo not drawn)	0.5	0.8	-0.1	-2.1
COc1cc(Nc2nc(Nc3ccccc3)c3ncn(-c4ccccc4)c3n2)cc(OC)c1OC	-34.9	1.7	0.1	7.5
COc1cc(C2Nc3ccc(C(=O)c4ccccc4)cc3NC3=C2C(=O)CCC3)cc(OC)c1O (stereo not drawn)	67.9*	-0.8	-0.1	-10.7
COc1ccc(OC)c(C(=O)c2oc3ccc(Br)cc3c2N)c1	48.8*	-0.7	-0.3	12.4
SMILES	TEAD-YAP inh	GPR151 ag	FBW7 act	MITF inh
O=C1NC(=S)N/C1=C\C=C\c1ccc([N+](=O)[O-])o1	88.7*	2.1	-0.4	77.8*
COc1cccc(-c2cnc(NCc3cccc(F)c3)n2C)c1	45.5*	-0.2	0.2	44.0
C=CCSC1=NC(c2ccccc2)C(C(=O)OCC)=C(C)N1 (stereo not drawn)	-3.5	1.6	0.0	19.7
COc1ccc(C(=O)NC2C3CC4CC(C3)CC2C4)cc1Cl (stereo not drawn)	2.3	-0.4	0.2	10.1
CCc1c(C)nc2ncnn2c1N1CCCC(C(=O)Nc2nnc(C)s2)C1 (stereo not drawn)	47.8*	1.2	-0.1	-1.1
OC1CCCN(Cc2cc(F)ccc2F)C1 (stereo not drawn)	4.1	-0.5	0.5	12.4
O=C(Nc1ccc(-c2cn[nH]c2)cc1)OCc1ccccc1	-13.9	-0.6	-0.1	0.4
Oc1c(C(Nc2ccccn2)c2ccc(F)cc2)ccc2cccnc12 (stereo not drawn)	69.9*	0.3	-1.9	8.9
COc1ccc(-n2ncc3c(Nc4ccc(OC)c(Cl)c4)ncnc32)cc1	53.7*	0.4	0.0	-17.3
COc1cccc(-c2cc(C(=O)Nc3cc(OC)c(OC)c(OC)c3)on2)c1	42.1*	0.1	-0.3	3.6
Cc1nc(N)sc1C(=O)N/N=C/c1cccc(Br)c1	-34.4	0.1	0.1	-7.3
